A selection: hits, their analogues and other compounds. The true share with any hit is near 2.1%.
HNF4A DNA FP: change in binding of human HNF4 alpha to DNA. HNF4a-FITC DNA binding, fluorescence polarization, 1 h. activity change, % at 10 µM. 360,000 compounds, 0.3% hits. AID 1224865; in the data active = activity change above about 30%, passing the limit was not always enough
Rpn11 block: Rpn11 (human) deubiquitinase inhibition | O00487 | human 26S proteasome, Ub4-pepOG fluorescence polarization; 20S core pre-blocked with epoxomicin | inhibition, % at 20 µM | 360,000 compounds, 0.59% hits | AID 588493;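 active = inhibition at 20 µM, scaled to each plate's controls, above about 33%, limit read from the data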
Target sequence (O00487 whole entry, looked up): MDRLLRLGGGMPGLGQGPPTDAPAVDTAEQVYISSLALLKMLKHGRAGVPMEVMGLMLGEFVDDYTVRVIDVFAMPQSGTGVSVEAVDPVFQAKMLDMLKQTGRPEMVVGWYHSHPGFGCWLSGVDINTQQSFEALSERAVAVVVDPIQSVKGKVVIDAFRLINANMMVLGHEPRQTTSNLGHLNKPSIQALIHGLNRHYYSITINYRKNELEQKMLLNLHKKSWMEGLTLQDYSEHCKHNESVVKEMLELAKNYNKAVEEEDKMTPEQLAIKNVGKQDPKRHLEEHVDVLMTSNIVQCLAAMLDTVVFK
Myeloid diff 2: promotes myeloid progenitor differentiation. ER-HoxA9 myeloid progenitors, lysozyme-GFP differentiation, flow cytometry. calls only at 10 µM. 360,000 compounds, 1% hits;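 active = normalized GFP-positive differentiation at or above the plate's own cutoff, the solvent-only control mean plus 3 SD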;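 also: cells exposed to compound for four days before flow analysis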
TPT1 inhibitor: blocks Candida albicans tRNA 2'-phosphotransferase; recombinant caTPT1, FP RNA substrate dephosphorylation; 300,000 compounds, 0.81% hits; inhibition, % at 5 µM;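 active = inhibition above the mean of all tested compounds plus 3 SD, set per screening campaign, cut at about 24% in these data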;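 also: plate controls were DMSO alone for no effect and ferristatin control at 100 nM for full effect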
Myeloid diff CP1: promotes myeloid progenitor differentiation; calls only; shares compounds with Myeloid diff 2; 2,300 compounds, 2% hits; ER-HoxA9 myeloid progenitors, GFP/Mac1 double-positive flow;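 active = share of green or green-and-red cells above 9 and 9% in run 1 or 4 and 3% in run 2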
GFP autofluor: compound fluorescence in myeloid differentiation counter-screen. fluorescence response, % (concentration not given with the values). 2,300 compounds, 7.4% hits. ER-HoxA9 myeloid progenitors, no estrogen, GFP autofluorescence flow cytometry; vehicle wells 0%, positive control 100%. shares compounds with Myeloid diff 2. AID 651707;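 active = over 5% cells positive for green fluorescent reporter, or over 2% positive for both it and APC stain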;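 also: range taken on the double positive population between DMSO and positive control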
Starred values were filed as active, the others as inactive; i = inactive; . = not tested or not shown; + = active, no number.

SMILES	HNF4A DNA FP	Rpn11 block	Myeloid diff 2	TPT1 inhibitor	Myeloid diff CP1	GFP autofluor
CC(C)C1C(=O)N(Cc2cn(CC3CCCCC3)nn2)CCS(=O)(=O)N1Cc1ccc(-c2ccc(F)cc2)cc1 (stereo not given)	4	-10	i	.	i	0
COc1ccc(N2C(=O)CC(NCCNc3ccc([N+](=O)[O-])cn3)C2=O)cc1 (stereo not given)	1	-9	i	0	i	0
Cc1c(C#N)c(NC(=O)CCl)n(Cc2ccccc2)c1C	-1	2	i	2	.	.
CCOc1cc(CNc2ccccc2)cc(Br)c1OCC(=O)NC(C)(C)C	-4	1	i	-3	.	.
COc1ccc(C2C(=O)N(C3CCCCC3)CC(=O)N2Cc2ccc3c(c2)OCO3)cc1 (stereo not given)	-3	1	i	-2	i	4
CCOC(=O)C1(Cc2ccc(OC)cc2)CCN(C(=O)CCc2cccnc2)CC1	5	-2	i	-1	.	.
Cn1cc(/C=C2\SC(=O)NC2=S)c2ccccc21	-39	-44	i	-3	.	.
COc1ccc(C(C)=O)cc1CSc1nncn1-c1ccccc1	2	-1	i	0	.	.
COc1ccccc1Oc1nnnn1-c1ccc(C(N)=O)cc1	-3	3	i	-1	i	1
O=c1[nH]c(SCc2ccccc2)nc2c1sc1ccccc12	1	-2	+	0	i	0
CCOc1cc(C2C(C#N)=C(N)Oc3cc(N)ccc32)ccc1O (stereo not given)	8	9	i	7	.	.
COc1ccc(C(=O)C[n+]2cccc3cc(C)ccc32)cc1	2	.	i	10	i	42*
CC1(C)c2[nH]c3ccccc3c2C[C@@H]2C(=O)N(c3cc(F)ccc3F)C(=O)N21	-1	2	i	-2	.	.
COc1cc(/C=C2\SC(=Nc3ccc(O)cc3)NC2=O)cc(OC)c1OC	.	.	.	0	.	.
Cc1ccc(S(=O)(=O)N2CCC(C(=O)OC(C)C(=O)N(C)c3ccccc3)CC2)cc1C (stereo not given)	3	5	i	.	.	.
O=C(Cc1ccccc1)N/N=C/c1cc(Br)c(Br)o1	-2	-1	i	-4	i	1
CCc1nnc(NC(=O)CSc2nc3cc(OC)c(OC)cc3cc2C)s1	1	-5	i	6	.	.
CC1(C)CC(=O)C(C=Nc2ccc(O)cc2)=C(O)C1	-1	7	i	0	.	.
CCOC(=O)N1CCN(C(=O)Cn2ncn3nc(-c4cccs4)cc3c2=O)CC1	0	1	i	-2	.	.
C[n+]1ccccc1/C=C/c1cc(Br)ccc1O	3	3	i	3	.	.
Cc1[nH]n(-c2ccccc2)c(=O)c1C(=O)c1cccc(F)c1	0	-1	i	3	i	0
CCOC(=O)c1ccc(CNCc2ccc(C)cc2)cc1	0	-10	i	0	.	.
COc1ccc2c(c1)c1ccccc1n2C	-1	-6	i	0	.	.
Cn1c(-c2cccs2)[n+](C)c2ccccc21	-2	-4	i	2	i	0
CCN(CC)C(=O)c1sc(NC(=O)c2ccc3c(c2)OCO3)c(C#N)c1C	-3	-6	i	0	.	.
SMILES	HNF4A DNA FP	Rpn11 block	Myeloid diff 2	TPT1 inhibitor	Myeloid diff CP1	GFP autofluor
Cc1ccc(S(=O)(=O)N2CCN(C(=O)CN3CCN(c4ccc(O)cc4)CC3)CC2)cc1	5	-1	+	.	i	0
NS(=O)(=O)c1ccc(NC(=S)NCc2ccccc2)cc1	2	-8	i	1	.	.
CCCC(=O)NC(=S)Nc1ccc(S(=O)(=O)Nc2ccc(OCC)cc2)cc1	-3	21	i	-1	.	.
C=C(C)COc1ccc2c(C)c(CC(=O)OC)c(=O)oc2c1C	1	1	i	0	i	1
COC(=O)C1=NN(c2ccc(C)cc2)C2C(=O)N(c3ccccc3OC)C(=O)C12 (stereo not given)	7	-2	i	0	.	.
CCOc1ccc(C(=O)N2CCC3(CC2)NCCc2[nH]cnc23)cc1	5	-8	i	-4	.	.
Cc1cccc(N2CC(C(=O)Nc3nnc(SCCN4CCOCC4)s3)CC2=O)c1 (stereo not given)	3	22	i	11	.	.
COc1ccc(CN2CC(=O)N(c3ccc(Cl)cc3)C2=S)cc1OC	0	-1	i	1	.	.
CCCNC(=O)N[C@H]1CC[C@@H](CCn2cc(-c3cccc(F)c3)nn2)O[C@@H]1CO	5	.	+	.	i	0
COc1ccc(NC(=O)c2ccc([N+](=O)[O-])s2)c([N+](=O)[O-])c1	-2	-2	i	3	i	0
Nc1c(C(=O)N/N=C/c2ccc(Cl)cc2)cnn1-c1ccccc1	2	-2	i	1	.	.
CCC1(c2ccccc2)NC(=O)N(CC(=O)Nc2cccc(C#N)c2)C1=O (stereo not given)	2	0	+	0	i	0
Cc1cnc(CNC(=O)c2csc([C@@H]3C[C@H](O)[C@@H](CO)O3)n2)cn1	0	3	i	.	.	.
Oc1ccc(Cl)cc1C1=NNC(c2cc(Br)cc3c2OCOC3)C1 (stereo not given)	17	38	i	6	.	.
Cc1ccc(/C=C2\C(=O)ON=C2c2ccccc2)o1	0	-2	i	-2	.	.
Cc1ccc(S(=O)(=O)N(CC(=O)N(C)C)c2cccc([N+](=O)[O-])c2)cc1	4	-2	+	-3	i	0
FC(F)(F)c1cccc(NC(=S)NNC(=S)Nc2cccc(C(F)(F)F)c2)c1	.	.	.	2	.	.
CS(=O)(=O)C1=NSC2=NC(=O)/C(=C\c3ccc(-c4ccccc4)o3)C(=N)N21	.	.	.	7	.	.
CCCCCC(=O)NNC(=O)c1ccc(F)cc1	-1	-8	i	0	.	.
C1CCC2(CC1)C1=C(CCCC1)Nc1nnnn12	0	2	+	2	i	0
CC(C)Oc1cccc(C(=O)NC(=S)Nc2ccccc2)c1	2	-5	i	-4	.	.
COc1cccc(N2CCN(S(=O)(=O)c3ccc4ccccc4c3)CC2)c1	3	-1	i	.	i	0
CCCCNC1=CC(=O)C(NCCCC)=CC1=O	-4	0	i	.	.	.
COc1ccc(C(=O)Nc2ccnn2C2CCN(C(=O)C3CCOC3)CC2)cc1 (stereo not given)	2	-2	i	-2	.	.
CCC/C=C/c1ccc(CN2C(CC(C)C)C(=O)N(Cc3cn(CCC4OCCO4)nn3)CCS2(=O)=O)cc1 (stereo not given)	0	2	i	.	.	.

High-throughput results deposited in PubChem by several laboratories.
